Records with an inconclusive call do not appear. Active and inactive are the calls of the source. Rule for the calls: active = hit-call score of the fitted dose curve at least 0.9, where 1 is the maximum; inconclusive = response in the unintended direction; inactive = score below 0.9.
Experiments:
[1] = biological target: Histone deacetylase 3 (Homo sapiens) (UniProt O15379); experiment: NVS_ENZ_hHDAC3: NovaScreen (NVS) Enzymatic Assay for human Histone Deacetylase 3 (HDAC3) (AID 2283163)
Outline: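 Cell-free enzyme format: loss of fluorescent product after mobility-shift separation, 1 h incubation, recombinant human HDAC3. Single 25 uM duplicate screen first, then concentration series to a 50 uM top for hits; DMSO as baseline.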

[2] = biological target: human Janus Kinase 2 (Jak2), JAK2 (gene 3717) (UniProt O60674); experiment: NVS_ENZ_hJak2: NovaScreen (NVS) Enzymatic Assay for human Janus Kinase 2 (Jak2) (AID 2283169)
Sequence of human Janus Kinase 2 (Jak2), JAK2 (gene 3717) (O60674 whole entry, looked up): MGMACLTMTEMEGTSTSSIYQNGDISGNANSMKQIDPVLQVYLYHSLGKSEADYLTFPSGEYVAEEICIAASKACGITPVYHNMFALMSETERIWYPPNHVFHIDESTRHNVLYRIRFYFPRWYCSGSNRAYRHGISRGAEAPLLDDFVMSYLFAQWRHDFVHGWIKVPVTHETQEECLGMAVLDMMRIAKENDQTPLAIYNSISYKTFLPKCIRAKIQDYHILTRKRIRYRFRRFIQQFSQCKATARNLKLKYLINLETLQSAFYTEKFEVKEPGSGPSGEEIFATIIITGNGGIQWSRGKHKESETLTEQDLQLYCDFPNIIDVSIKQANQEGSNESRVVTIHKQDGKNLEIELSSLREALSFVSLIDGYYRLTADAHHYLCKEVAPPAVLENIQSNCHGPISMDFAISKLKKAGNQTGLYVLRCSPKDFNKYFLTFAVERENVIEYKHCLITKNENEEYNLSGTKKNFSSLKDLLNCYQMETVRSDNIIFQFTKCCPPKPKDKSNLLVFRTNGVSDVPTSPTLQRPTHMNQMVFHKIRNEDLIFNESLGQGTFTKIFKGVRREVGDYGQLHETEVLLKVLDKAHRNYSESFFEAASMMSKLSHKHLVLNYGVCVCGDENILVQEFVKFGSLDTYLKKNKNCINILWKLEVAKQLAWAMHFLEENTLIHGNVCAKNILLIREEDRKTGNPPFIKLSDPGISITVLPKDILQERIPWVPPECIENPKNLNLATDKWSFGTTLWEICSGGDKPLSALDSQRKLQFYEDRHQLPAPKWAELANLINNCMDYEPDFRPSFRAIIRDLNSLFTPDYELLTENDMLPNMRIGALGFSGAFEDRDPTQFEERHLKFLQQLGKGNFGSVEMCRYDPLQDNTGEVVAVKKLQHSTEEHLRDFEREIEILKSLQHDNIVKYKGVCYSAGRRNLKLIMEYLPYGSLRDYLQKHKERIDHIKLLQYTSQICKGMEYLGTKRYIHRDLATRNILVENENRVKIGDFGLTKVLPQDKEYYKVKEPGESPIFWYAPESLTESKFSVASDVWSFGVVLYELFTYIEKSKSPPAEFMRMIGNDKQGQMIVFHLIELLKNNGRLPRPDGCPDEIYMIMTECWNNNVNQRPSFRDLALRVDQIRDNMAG
Outline: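 Single-point duplicate screen at 25 uM, with hits run in concentration series to a 50 uM top dose. Substrate-product separation by mobility shift with fluorescence detection, 1 h post-dosing; DMSO baseline.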

[3] = biological target: human Matrix Metalloproteinase-2 (MMP2), MMP2 (gene 4313) (UniProt P08253); experiment: NVS_ENZ_hMMP2: NovaScreen (NVS) Enzymatic Assay for human Matrix Metalloproteinase-2 (MMP2) (AID 2283184)
Outline: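 Compounds first screened in duplicate at a single 25 uM, with actives followed up in concentration series. Recombinant human MMP2 cleaves a fluorogenic substrate; fluorescence taken at 1 h, inhibition fitted relative to DMSO.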

[4] = biological target: Mitogen-activated protein kinase 3 (Homo sapiens) (UniProt P27361); experiment: NVS_ENZ_hMAPK3: NovaScreen (NVS) Enzymatic Assay for human Mitogen-Activated Protein Kinase 3 (MAPK 3) (AID 2283177)
Sequence of Mitogen-activated protein kinase 3 (Homo sapiens) (P27361 whole entry, looked up): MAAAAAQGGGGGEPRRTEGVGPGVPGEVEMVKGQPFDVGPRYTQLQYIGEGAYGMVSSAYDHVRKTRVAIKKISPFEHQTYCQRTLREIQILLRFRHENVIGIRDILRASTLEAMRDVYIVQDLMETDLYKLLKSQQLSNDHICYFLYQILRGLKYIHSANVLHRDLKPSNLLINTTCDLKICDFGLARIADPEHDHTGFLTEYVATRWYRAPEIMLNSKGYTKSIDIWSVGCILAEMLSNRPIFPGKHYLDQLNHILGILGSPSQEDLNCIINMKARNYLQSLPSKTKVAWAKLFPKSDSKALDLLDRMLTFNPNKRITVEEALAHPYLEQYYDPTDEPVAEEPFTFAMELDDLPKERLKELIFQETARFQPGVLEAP
Outline: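 Chemicals were first tested in duplicate at 25 uM, with hits re-run as concentration series (max 50 uM). Recombinant enzyme activity, measured 1 h post-dose in a cell-free format, was read by fluorescence/mobility shift relative to DMSO.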

[5] = biological target: human Matrix Metalloproteinase-7 (MMP7), MMP7 (gene 4316) (UniProt P09237); experiment: NVS_ENZ_hMMP7: NovaScreen (NVS) Enzymatic Assay for human Matrix Metalloproteinase-7 (MMP7) (AID 2283183)
Sequence of human Matrix Metalloproteinase-7 (MMP7), MMP7 (gene 4316) (P09237 whole entry, looked up): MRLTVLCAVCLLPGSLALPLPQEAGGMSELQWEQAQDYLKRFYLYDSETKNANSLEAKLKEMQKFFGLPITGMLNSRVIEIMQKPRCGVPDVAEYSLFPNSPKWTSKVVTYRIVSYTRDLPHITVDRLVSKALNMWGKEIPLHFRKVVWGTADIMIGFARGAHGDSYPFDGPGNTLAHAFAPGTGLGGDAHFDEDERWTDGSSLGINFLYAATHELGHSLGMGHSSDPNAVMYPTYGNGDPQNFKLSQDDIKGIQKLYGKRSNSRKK
Outline: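 Compounds first tested at 25 uM in duplicate, then at up to 50 uM in concentration series if active. Protease activity measured by fluorescence intensity 1 h after dosing, with fitting relative to DMSO.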

[6] = biological target: Protein deacetylase HDAC6 (Homo sapiens) (UniProt Q9UBN7); experiment: NVS_ENZ_hHDAC6: NovaScreen (NVS) Enzymatic Assay for human Histone Deacetylase 6 (HDAC6) (AID 2283164)
Outline: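 Concentration-response runs up to 50 uM followed a duplicate 25 uM single-point screen. Deacetylase activity of recombinant human HDAC6 read by fluorescence after 1 h, with mobility-shift separation of substrate and product; DMSO as baseline.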

[7] = biological target: Glycogen synthase kinase-3 beta (Homo sapiens) (UniProt P49841); experiment: NVS_ENZ_hGSK3b: NovaScreen (NVS) Enzymatic Assay for human Glycogen Synthase Kinase-3 beta (GSK3b) (AID 2283165)
Sequence of Glycogen synthase kinase-3 beta (Homo sapiens) (P49841 whole entry, looked up): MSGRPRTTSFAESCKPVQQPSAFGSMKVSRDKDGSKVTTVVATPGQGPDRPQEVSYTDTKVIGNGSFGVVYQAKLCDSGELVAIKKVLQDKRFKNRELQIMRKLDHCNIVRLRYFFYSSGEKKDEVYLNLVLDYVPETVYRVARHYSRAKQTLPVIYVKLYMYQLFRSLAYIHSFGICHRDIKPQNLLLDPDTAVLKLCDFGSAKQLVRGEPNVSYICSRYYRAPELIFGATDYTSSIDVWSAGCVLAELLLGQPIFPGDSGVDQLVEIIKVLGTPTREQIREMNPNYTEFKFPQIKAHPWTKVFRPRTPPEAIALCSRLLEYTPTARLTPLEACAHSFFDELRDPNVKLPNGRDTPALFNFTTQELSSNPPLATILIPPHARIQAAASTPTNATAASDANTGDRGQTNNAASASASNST
Outline: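 Recombinant enzyme with specific fluorescent substrate, 1 h, product separated by electrophoretic mobility shift. Primary duplicate screen at 25 uM; actives (e.g. 30% inhibition) followed in singleton concentration-response to 50 uM. Signal loss fitted versus DMSO.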

[8] = biological target: human MAP Kinase-Activated Protein Kinase 2 (MAPKAPK2), MAPKAPK2 (gene 9261) (UniProt P49137); experiment: NVS_ENZ_hMAPKAPK2: NovaScreen (NVS) Enzymatic Assay for human MAP Kinase-Activated Protein Kinase 2 (MAPKAPK2) (AID 2283178)
Sequence of human MAP Kinase-Activated Protein Kinase 2 (MAPKAPK2), MAPKAPK2 (gene 9261) (P49137 whole entry, looked up): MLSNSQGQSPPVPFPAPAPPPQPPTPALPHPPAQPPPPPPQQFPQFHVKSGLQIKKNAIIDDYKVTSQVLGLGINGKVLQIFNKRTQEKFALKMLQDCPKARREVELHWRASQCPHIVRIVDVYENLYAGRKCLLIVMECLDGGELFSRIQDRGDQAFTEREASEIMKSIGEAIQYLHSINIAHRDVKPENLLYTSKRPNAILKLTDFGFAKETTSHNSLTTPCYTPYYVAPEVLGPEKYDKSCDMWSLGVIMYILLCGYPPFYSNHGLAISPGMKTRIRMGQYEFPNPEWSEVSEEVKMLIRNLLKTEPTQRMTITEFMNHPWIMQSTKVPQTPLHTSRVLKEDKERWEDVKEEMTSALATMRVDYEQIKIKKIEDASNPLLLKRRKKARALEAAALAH
Outline: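 Chemicals screened in duplicate at 25 uM, then to 50 uM top concentration in concentration-response, against recombinant human MAPKAPK2; substrate conversion read 1 hr post-dosing by fluorescence after electrophoretic mobility-shift separation, loss-of-signal relative to DMSO.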

[9] = biological target: human Fibroblast Growth Factor Receptor 1 (FGFR1), FGFR1 (gene 2260) (UniProt P11362); experiment: NVS_ENZ_hFGFR1: NovaScreen (NVS) Enzymatic Assay for human Fibroblast Growth Factor Receptor 1 (FGFR1) (AID 2283159)
Sequence of human Fibroblast Growth Factor Receptor 1 (FGFR1), FGFR1 (gene 2260) (P11362 whole entry, looked up): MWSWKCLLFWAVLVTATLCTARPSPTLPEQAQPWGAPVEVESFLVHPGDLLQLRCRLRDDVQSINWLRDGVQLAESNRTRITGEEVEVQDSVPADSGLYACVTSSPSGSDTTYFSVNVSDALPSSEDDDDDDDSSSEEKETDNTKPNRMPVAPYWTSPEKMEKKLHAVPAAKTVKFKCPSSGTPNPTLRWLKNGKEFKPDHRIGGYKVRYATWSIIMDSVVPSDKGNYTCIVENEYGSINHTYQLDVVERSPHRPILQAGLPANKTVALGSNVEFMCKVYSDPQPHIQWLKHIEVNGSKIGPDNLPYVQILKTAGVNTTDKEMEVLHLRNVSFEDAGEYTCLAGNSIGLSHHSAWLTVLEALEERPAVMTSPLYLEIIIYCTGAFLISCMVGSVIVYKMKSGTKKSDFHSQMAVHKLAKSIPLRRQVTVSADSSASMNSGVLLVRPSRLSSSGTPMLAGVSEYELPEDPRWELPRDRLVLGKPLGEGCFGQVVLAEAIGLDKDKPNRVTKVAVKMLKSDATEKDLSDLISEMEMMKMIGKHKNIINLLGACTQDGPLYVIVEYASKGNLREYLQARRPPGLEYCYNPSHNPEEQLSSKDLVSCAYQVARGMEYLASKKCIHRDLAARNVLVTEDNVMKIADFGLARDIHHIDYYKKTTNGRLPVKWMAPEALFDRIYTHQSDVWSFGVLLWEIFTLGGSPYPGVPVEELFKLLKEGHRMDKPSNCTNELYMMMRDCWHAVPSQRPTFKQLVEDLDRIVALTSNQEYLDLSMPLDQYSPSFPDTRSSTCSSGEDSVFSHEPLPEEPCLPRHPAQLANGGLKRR
Outline: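 Cell-free recombinant kinase with fluorescent substrate, product separated by electrophoretic mobility shift; read 1 hour after dosing, loss of signal relative to DMSO. Initial screen in duplicate at 25 uM, actives followed in concentration series.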

[10] = biological target: human Matrix Metalloproteinase-3 (MMP3), MMP3 (gene 4314) (UniProt P08254); experiment: NVS_ENZ_hMMP3: NovaScreen (NVS) Enzymatic Assay for human Matrix Metalloproteinase-3 (MMP3) (AID 2283185)
Sequence of human Matrix Metalloproteinase-3 (MMP3), MMP3 (gene 4314) (P08254 whole entry, looked up): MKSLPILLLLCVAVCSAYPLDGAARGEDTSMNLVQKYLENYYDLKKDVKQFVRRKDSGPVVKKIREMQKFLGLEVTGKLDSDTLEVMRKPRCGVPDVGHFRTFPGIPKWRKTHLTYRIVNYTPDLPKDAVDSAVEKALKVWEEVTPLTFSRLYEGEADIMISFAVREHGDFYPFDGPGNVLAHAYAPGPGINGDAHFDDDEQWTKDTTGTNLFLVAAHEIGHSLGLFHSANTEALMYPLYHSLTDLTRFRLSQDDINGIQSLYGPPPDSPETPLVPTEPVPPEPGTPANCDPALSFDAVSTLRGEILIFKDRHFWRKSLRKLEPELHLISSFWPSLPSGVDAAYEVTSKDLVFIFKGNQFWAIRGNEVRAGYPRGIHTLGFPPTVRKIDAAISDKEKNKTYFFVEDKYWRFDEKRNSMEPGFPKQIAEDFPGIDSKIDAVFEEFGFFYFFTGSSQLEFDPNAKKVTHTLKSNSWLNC
Outline: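 Fluorescent substrate turnover by recombinant MMP3 read after 1 h, signal loss scored against DMSO. Compounds first run in duplicate at 25 uM single dose, then actives confirmed by concentration series.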

[11] = biological target: human IkappaB Kinase alpha (IKKa), CHUK (gene 1147) (UniProt O15111); experiment: NVS_ENZ_hIKKa: NovaScreen (NVS) Enzymatic Assay for human IkappaB Kinase alpha (IKKa) (AID 2283167)
Sequence of human IkappaB Kinase alpha (IKKa), CHUK (gene 1147) (O15111 whole entry, looked up): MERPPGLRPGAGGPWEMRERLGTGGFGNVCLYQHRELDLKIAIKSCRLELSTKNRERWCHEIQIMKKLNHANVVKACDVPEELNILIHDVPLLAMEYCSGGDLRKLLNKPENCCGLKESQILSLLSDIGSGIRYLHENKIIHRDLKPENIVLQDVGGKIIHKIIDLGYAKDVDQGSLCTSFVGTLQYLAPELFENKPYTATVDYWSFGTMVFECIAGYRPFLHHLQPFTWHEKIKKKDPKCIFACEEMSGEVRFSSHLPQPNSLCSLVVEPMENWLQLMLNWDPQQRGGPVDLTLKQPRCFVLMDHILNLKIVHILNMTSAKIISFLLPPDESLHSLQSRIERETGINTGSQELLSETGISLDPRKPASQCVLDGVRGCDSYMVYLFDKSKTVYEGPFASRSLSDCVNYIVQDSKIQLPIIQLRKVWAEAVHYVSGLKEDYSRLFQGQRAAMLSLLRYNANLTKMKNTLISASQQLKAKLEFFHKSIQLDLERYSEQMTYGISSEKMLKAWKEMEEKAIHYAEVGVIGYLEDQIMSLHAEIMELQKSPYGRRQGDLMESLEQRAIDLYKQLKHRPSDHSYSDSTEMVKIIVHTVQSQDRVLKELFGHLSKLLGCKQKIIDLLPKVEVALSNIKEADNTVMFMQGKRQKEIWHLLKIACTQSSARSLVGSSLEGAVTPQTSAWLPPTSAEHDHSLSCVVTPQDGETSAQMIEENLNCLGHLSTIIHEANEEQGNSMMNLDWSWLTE
Outline: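 Compounds first run in duplicate at 25 uM, those meeting threshold (e.g. 30% inhibition) retested to maximum 50 uM. Enzyme activity of recombinant IKKa measured by fluorescence with electrophoretic mobility shift separation, 1 hour post-dosing, DMSO baseline.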

[12] = biological target: human Insulin Receptor (InsR), INSR (gene 3643) (UniProt P06213); experiment: NVS_ENZ_hInsR: NovaScreen (NVS) Enzymatic Assay for human Insulin Receptor (InsR) (AID 2283168)
Outline: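 Cell-free enzyme assay read 1 h post-dose by fluorescence after substrate/product mobility-shift separation. Duplicate 25 uM primary screen, then singleton concentration-response up to 50 uM for compounds passing threshold; loss of signal vs DMSO.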

[13] = biological target: human FYN Proto-Oncogene, Src family Tyrosine Kinase (Fyn), FYN (gene 2534) (UniProt P06241); experiment: NVS_ENZ_hFyn: NovaScreen (NVS) Enzymatic Assay for human FYN Proto-Oncogene, Src family Tyrosine Kinase (Fyn) (AID 2283161)
Outline: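 Cell-free kinase activity read by fluorescence after mobility-shift separation of substrate and product, 1 h post-dose. Initial single concentration 25 uM in duplicate, then concentration-response follow-up; DMSO baseline.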

[14] = biological target: human MET Proto-Oncogene, Receptor Tyrosine Kinase (MET), MET (gene 4233) (UniProt P08581); experiment: NVS_ENZ_hMet: NovaScreen (NVS) Enzymatic Assay for human MET Proto-Oncogene, Receptor Tyrosine Kinase (MET) (AID 2283180)
Outline: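 Hits from a 25 uM duplicate screen were retested in concentration series up to 50 uM. Enzyme activity was measured by fluorescence after electrophoretic separation of product from substrate, 1 h after compound addition, relative to DMSO.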

[15] = biological target: Collagenase 3 (Homo sapiens) (UniProt P45452); experiment: NVS_ENZ_hMMP13: NovaScreen (NVS) Enzymatic Assay for human Matrix Metalloproteinase-13 (MMP13) (AID 2283182)
Outline: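 Recombinant MMP13 cleaving fluorescent substrate, cell-free, measured 1 h after dosing. Primary duplicate screen at 25 uM; actives tested in concentration-response up to 50 uM; loss of signal relative to DMSO.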

O=c1ccc(=O)[nH][nH]1
AC50 [1]: 14.5 µM (active)
outcome [2]: inactive

CCOC(=O)CC(SP(=O)(OC)OC)C(=O)OCC (stereo not drawn)
outcome [3]: inactive

CC(C1CC1)C(O)(Cn1cncn1)c1ccc(Cl)cc1 (stereo not drawn)
outcome [4]: inactive

CCc1cnc(C2=NC(C)(C(C)C)C(=O)N2)c(C(=O)O)c1 (stereo not drawn)
AC50 [5]: 8.62 µM (active)

N#CSCSC#N
AC50 [6]: 3.68 µM (active)
outcome [7]: inactive
outcome [8]: inactive
outcome [5]: inactive

C[N+]1(C)CCCCC1
outcome [9]: inactive

CCOP(=S)(OCC)Oc1cc(C)nc(C(C)C)n1
outcome [6]: inactive
outcome [5]: inactive

Cc1cc(C2CC2)nc(Nc2ccccc2)n1
outcome [2]: inactive
outcome [10]: inactive

COc1cccc(C(=O)NN(C(=O)c2cc(C)cc(C)c2)C(C)(C)C)c1C
outcome [11]: inactive

CNC(=O)Oc1cccc2c1OC(C)(C)O2
AC50 [5]: 6.07 µM (active)

CCNc1nc(Cl)nc(NC(C)(C)C#N)n1
outcome [7]: inactive
outcome [12]: inactive

CC(C)N(C(=O)SCC(Cl)=C(Cl)Cl)C(C)C
outcome [11]: inactive

S=C1NCCN1
outcome [13]: inactive
outcome [11]: inactive
outcome [4]: inactive
outcome [8]: inactive
outcome [14]: inactive
outcome [15]: inactive
outcome [5]: inactive
outcome [10]: inactive

CCOC(=O)COc1cc(-c2nn(C)c(OC(F)F)c2Cl)c(F)cc1Cl
outcome [9]: inactive

Source: PubChem BioAssay (EPA / NIEHS)
